Source: PubChem BioAssay (NCI)
About 83,000 compounds went through this panel and 20% of them were active in at least one assay; those are over-represented in the sample as a whole.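 Plates (96-well) were seeded with cells, treated with compound at one concentration, and incubated for 48 hours before percent growth was determined.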 The source made the active and inactive calls. Rule for the calls: active = growth percent below 10; inactive = the rest.

Test system: SK-MEL-28 melanoma
Assay: NCI-60 one-dose screen, 48 h (100 = growth as untreated, 0 = no growth, -100 = all killed)
Settings: 10 µM unless noted

SMILES | growth
C=C(C)[C@@H]1CC[C@]2(C(N)=O)CC[C@]3(C)[C@H](CC[C@@H]4[C@@]5(C)CC[C@H](OCCC#N)C(C)(C)[C@@H]5CC[C@]43C)[C@@H]12 | 92.8% (inactive)
CN(C)CCCC1(c2ccc(F)cc2)OCc2cc(-c3cc4ccccc4s3)ccc21 (centres undefined) | -87.5% (active)
[2H]C([2H])([2H])Oc1ccc(F)cc1/C=C/C(=O)/C=C(/C=C/c1cc(F)ccc1OC([2H])([2H])[2H])OB(F)F | 94.2% (inactive)
COc1ccc(/C(C)=C(/c2ccc(OCCCN(C)C)cc2)c2ccc(OC(=O)c3ccccc3)cc2)cc1 | 85.2% (inactive)
Cc1ccc2c(=O)cc(C(=O)Nc3sc4c(c3C(=O)NCc3cccnc3)CCCC4)oc2c1C | 104% (inactive)
CCCCCCCC/C=C\CCCCCCCCOc1ccc(CC(=O)NCC[N+]2(C)CCOCC2)cc1 | 93.7% (inactive)
O=C1/C(=C/c2ccc(F)cc2)CN(C(=O)C(Cl)Cl)C/C1=C\c1ccc(F)cc1 | -72.1% (active)
COc1ccc(Nc2ncccc2/C=C/C(=O)c2cc(OC)c(OC)c(OC)c2)cc1 | -77% (active)
O=C(Cc1cccc(OC(F)(F)F)c1)Nc1ccc(CCCCc2nnc(NC(=O)Cc3ccccn3)s2)nn1 | 93.8% (inactive)
C=C1C(=O)O[C@H]2[C@H]1CC/C(COC(=O)/C=C\C(=O)NCc1ccc(Cn3c(=O)sn(CCCl)c3=O)cc1)=C\CC[C@@]1(C)O[C@@H]21 | 87% (inactive)
CNC(=O)c1ccccc1Nc1nc(Nc2cc(OC)c(OC)c(OC)c2)ncc1Br | -13.6% (active)
Cc1ccc(C=C2C(=O)NC(=O)NC2=O)cc1 | 107% (inactive)
O=C(CN1CCCCCC1)Nc1nc2ccc(NCc3ccc(Cl)cc3)cc2s1 | 104% (inactive)
COc1ccc(C(=O)Cn2c(C(=O)c3ccc(Cl)cc3)nc3ccccc32)cc1 | 71.2% (inactive)
C#CCO[C@H]1CC(CC#C)(CC#C)C(=O)[C@@H]2[C@H]1[C@H]1C[C@@H]3[C@@]4(C)CCC[C@@](C)(C(=O)OC)[C@@H]4CC[C@@]23C=C1C(C)C | 99.1% (inactive)
Fc1ccc2[nH]cc(-c3nc(-c4c[nH]c5ccncc45)cs3)c2c1 | -92.1% (active)
O=C(CSc1nc(-c2ccccc2)cc(=O)[nH]1)Nc1nc(-c2ccccc2)cs1 | 111% (inactive)
O=C1/C(=C2\SC(=S)N(C3CC3)C2=O)SC(=S)N1C1CC1 | 106% (inactive)
COc1ccc(Cn2cc3c(c2-c2ccccc2)CCc2cnoc2-3)cc1 | 56.4% (inactive)
Cc1nn(-c2ccccc2)c(N)c1N=C1NC(=O)/C(=C/c2ccc(Br)cc2)S1 | 94.5% (inactive)
CN(C)c1ccc(/C=C(\C#N)c2cc3ccccc3[nH]2)cc1 | 54.7% (inactive)
COC(=O)c1c2c(c(C)[n+]([O-])c1C)C(=O)C(NCc1ccc(OC)cc1)=CC2=O | 61.9% (inactive)
O=C1/C(=C\c2cccc3nccnc23)SC(=S)N1CCc1ccc(O)cc1 | 99.5% (inactive)
Cc1cn(-c2cc(NC(=O)c3cncc(C#Cc4c(N)ncc5ccc(F)cc45)c3)cc(C(F)(F)F)c2)cn1 | 42.4% (inactive)
CCCCNC(=O)Oc1ccc(/C(=C(/C)Cc2ccc(OC)cc2)c2ccc(OCCN3CCCCCC3)cc2)cc1 | 95% (inactive)
COc1ccc(-c2n[nH]c(=O)c3nc(NC(=S)Nc4ccc(Oc5ccccc5)cc4)sc23)cc1 | 104% (inactive)
O=C(/C=C/C12c3ccccc3C(c3ccccc31)C1C(=O)NC(=O)C12)c1ccc(Br)cc1 (centres undefined) | 50.6% (inactive)
C=CN(C(=O)N1CCN(c2cc3c(cc2F)c(=O)c(C(=O)O)cn3C2CC2)CC1)c1nc(-c2ccc(OC)cc2)cs1 | 45.7% (inactive)
Cc1cc(Nc2ccc(C(=O)N3CCCC3)cc2)nc(NCCCNc2ccnc3cc(Cl)ccc23)n1 | 92.1% (inactive)
